# From ChEMBL document CHEMBL3988442, “University of Dundee, Small-Polar-MMV Screening Library” (2021)
# Hit rate of the full screen: of about 85,000 compounds, about 440 (0.52%) showed an effect of 50% or more. The entries come from a sample that favours strong results as a whole.
# Assay: In vitro enzyme assay to detect hydrolysis of chlorophenol red-beta-D-[…] directly proportional to the number of Toxoplasma stably expressing beta-galactosidase
# Format: functional, organism-based, Toxoplasma gondii
# Set-up: scale not given: in the data most compounds retested in dose-response had high values
SMILES,Percent Effect (50 µM) [%],Percent Effect (10 µM) [%]
CN(Cc1ccccc1)C1(C(=O)NC(C)(C)CO)Cc2ccccc2C1,,-3.718
CCOc1ccc2ccccc2c1CNCC1CCNCC1.Cl.Cl,,68.87
COc1c(CNC2(c3ccc(Cl)cc3)CCC2)c(C)nn1C,,7.233
CCC(C)(NCc1cc(F)ccc1F)C(N)=O (centres undefined),-22.31,
Cc1ccc(CN2CCCn3c(nc(Cn4ccnc4)cc3=O)C2)o1,,95.97
OC1(C2CCCCC2)CCNCC1,0.8115,
CCCOc1ccc(Cl)cc1NC(=O)NCCC(=O)N(C)C,,15.25
OCC1CCN(Cc2ccccc2)CC1,-5.201,
COc1ccccc1CC1CCCN(C(=O)c2nccnc2N)C1 (centres undefined),,-6.18
Clc1cccc(-c2cccc(N3CCC(NC4CCOCC4)CC3)c2)c1,,94.46
COc1ccc(Cl)cc1C(=O)NCc1cnn(C)c1C,,-4.944
O=C(CN1CCCC(c2ccn[nH]2)C1)Nc1nc2c(s1)CCC2 (centres undefined),,42.36
O=C(c1ccc2c(c1)OCCCO2)N1CCCC(n2cccn2)C1 (centres undefined),,55.61
CN1CCCN(CC(=O)NCCCc2ncc[nH]2)CC1,-15.47,
COc1ccc(CNCCn2cccn2)cc1OC,-8.387,
CC(c1nc(C2CC2)no1)N1CCN(CC(=O)N2CCOCC2)CC1 (centres undefined),,3.194
CC(=O)Nc1ncc(S(=O)(=O)N2CCC(C)CC2)s1,,-14.89
CCN1CC2(CC1=O)CN(Cc1ccco1)CCN(C(=O)C(C)C)C2.O=C(O)C(F)(F)F (centres undefined),,-13.42
Cc1ccc(CN2Cc3nnn(C)c3C(COCc3ccccc3)C2)s1.O=C(O)C(F)(F)F (centres undefined),,57.56
Cc1nc2c(c(NCCc3nc4c(s3)CCCC4)n1)CCNCC2,,-0.699
CC(C)OCc1nc(C(C)N)no1 (centres undefined),-1.581,
COCc1nc(C2CCN(S(C)(=O)=O)C2)no1 (centres undefined),-61,
COc1ccc(C2NC(=O)c3cccnc3N2)cc1F (centres undefined),6.983,
COc1cccc(NC(=O)CN2CCCNCC2)c1,-7.679,

SMILES,Percent Effect (50 µM) [%],Percent Effect (10 µM) [%]
Cn1nc(CC#N)c2ccccc21,-11.92,
Cc1nccc(CNc2ncc(C(N)=O)cc2Cl)n1,-11.46,
CC1Cc2cc(CO)ccc2O1 (centres undefined),-10.07,
O=C1CN(CC(=O)N2CCc3sccc3C2)CCN1,8.555,
COc1c(C)cnc(CN(C)C2CCCCC2)c1C,,62.27
CC(C)(C(=O)N1CCC(N)CC1)c1cccc(F)c1,80.98,
CCCS(=O)(=O)N1CCC(NC(=O)c2cc3ccccc3s2)CC1,,4.884
Cc1ccc(CN(C)C(=O)CSc2nncn2C)o1,6.979,
NCCN1CCC(C(N)=O)CC1,44.2,
COCc1ccccc1C(=O)N1CCCC(O)C1 (centres undefined),58.79,
O=C1CCOc2cc(O)c(F)cc21,-11.53,
CC(=O)NCc1cccc(OCc2ccccn2)c1,53.39,
CCC(=O)N1CCN(c2ncnc3cc4c(cc23)OCCO4)CC1,,75.76
NC(=O)C1(O)CCN(Cc2nc(C3CCCC3)no2)C1 (centres undefined),-5.906,
Cc1nc(-c2ccc(F)cc2)cc(C2CCNCC2)n1,,1.268
Cc1nc(N2CCN(C(=O)c3ccncc3)CC2)c2c(n1)c(C)nn2C,,77.24
COc1ccc(Nc2nc3c(C)nn(C)c3c(=O)n2C)cc1,,8.6
CCC(NC(=O)CCC(=O)OC)c1ccccc1 (centres undefined),-2.759,
CC(=O)Nc1cccc([C@H]2C[C@@H](NC(C)=O)CCO2)c1,,-4.369
CN1Cc2ccccc2CC1=O,-6.86,
NS(=O)(=O)c1ccc(Sc2ccc(F)cc2F)nc1,-8.713,
CC1CCN(C(=O)CN2CC(c3nc(C4CC4)no3)C2)CC1.O=C(O)C(=O)O,,-17.41
Nc1ccn(-c2ccc(C(F)(F)F)cn2)n1,9.315,
CC(O)CN1CCN(C(=O)CN(C)C2CC2)CC1 (centres undefined),3.925,

SMILES,Percent Effect (50 µM) [%],Percent Effect (10 µM) [%]
CN(C)C(=O)C1OCCc2ccccc21 (centres undefined),-9.561,
O=C(CN1CCNCC1)c1ccccc1Cl,-6.338,
NCCC1CCN(C(=O)Nc2cc(F)cc(F)c2)CC1,-1.616,
N#Cc1c(Cl)nsc1NCc1cccnc1OCC(F)(F)F,,25.91
CCn1cc(CN(C)S(=O)(=O)c2cnn(C)c2)cn1,,10.44
CC(=O)c1c(C)nn(CC(=O)Nc2ccc(F)cc2)c1C,,19.31
COc1cccc(CO)n1,-5.543,
COc1cccc(NC(=O)C(C)Sc2nnnn2C)c1 (centres undefined),-3.512,
O=C(c1ccc(COc2ccc(Cl)cc2)o1)N1N=CCC1(O)C(F)(F)F (centres undefined),,95.68
C1CC(OC2CCOC2)CCN1 (centres undefined),3.071,
Cn1nccc1C(=O)NC1Cc2ccccc2C1,4.859,
N#Cc1cccc(CN)c1F,2.806,
NC(=O)C(Cc1ccccc1)NS(=O)(=O)Cc1ccccc1Cl (centres undefined),,50.03
COc1ccccc1C(=O)N1CCN(C2CC2)C(=O)C1,-3.275,
Nc1ncccc1CN1CCN(C2CCOCC2)CC1,4.597,
Cc1cncc(C(=O)Nc2sc(C)cc2C(N)=O)c1,2.925,
CCS(=O)(=O)N1CCOCC2(CCN(c3ccccn3)C2)C1.O=C(O)C(F)(F)F (centres undefined),,-1.246
Cc1ccc(-c2cc(CNc3ncnc4c3CCNCC4)no2)cc1,,59.71
CCC(OC)C(=O)N1CC(Oc2ccccc2F)C1 (centres undefined),-7.864,
Cc1n[nH]c(C)c1S(=O)(=O)N1CCC(N)CC1,2.469,
CCN1CCN(c2nnc(-c3ccccn3)s2)CC1,1.346,
COc1ccc(N2Cc3nc(N)ncc3C2=O)cc1Cl,,-32.44
O=C(c1cnsn1)N1CC=C(c2ccccc2)CC1,3.694,
CCOC(=O)CNC(=O)NCCc1ccc(OC)cc1,-17.09,

SMILES,Percent Effect (50 µM) [%],Percent Effect (10 µM) [%]
CN1C(=O)c2ccc(C(=O)N(Cc3cnn(C)c3)C3CC3)cc2C1=O,,-5.009
CCCC(=O)N(C)C1CCN(C)CC1,4.372,
CC(C)=CCN1CCN(CCO)CC1CCO (centres undefined),22.16,
C=C/C=c1\c(=C/C)oc2c(NCc3ccccc3)nc(CC)nc12,,39.81
O=C(Cn1cc(Br)cn1)N1N=CCC1(O)C(F)(F)F (centres undefined),-25.92,
COCCCC1CCNCC1,4.614,
Cc1nn(C)cc1-c1cc(C(F)(F)F)nc(NC2CCCCC2)n1,,1.393
Cc1cc(C(=O)Nc2cnn(C)c2)on1,0.4555,
COC(=O)c1ccc(NS(=O)(=O)c2cnc(NC(C)=O)s2)cc1,,53.94
O=C(c1ccc(COc2ccccc2Cl)o1)N1N=CCC1(O)C(F)(F)F (centres undefined),,45.92
Cc1ccc(CN(CCCn2ccnc2)Cc2cc(F)ccc2F)s1.O=C(O)CC(O)(CC(=O)O)C(=O)O,,64.14
Cn1nccc1CCC(=O)NCC[C@@H]1CCCN1,2.008,
Cn1nnc2c1C(COCC1CC1)CN(C(=O)Cc1ccsc1)C2 (centres undefined),,-4.213
CCn1nc(C)c2nc(C(C)C)nc(NCc3ccccn3)c21,,23.92
Cc1noc(C)c1C(=O)N(C)C1CCS(=O)(=O)C1 (centres undefined),-15.63,
Cc1cc(C(=O)NCC(C)C)nn1C,,9.135
COCC(O)CN(C)CCn1cc(Br)cn1 (centres undefined),16.66,
CN(C)CCNCC1CCOC(C)(C)C1 (centres undefined),,12.77
O=S(=O)(NC1CC1)C1CCN(CCc2ccccn2)C1 (centres undefined),5.549,
CCCC(=O)N1CCC(O)(Cn2c(CC)nc3ccccc3c2=O)CC1.Cl,,-0.06406
COc1ccccc1C1(CNc2snc(Cl)c2C#N)CCOCC1,,-0.2674
CCn1ncc(-c2cc(C(F)(F)F)nc(N3CCC(N)CC3)n2)c1C,,74.85
O=c1cc(Cn2ccnc2)nc2n1CCCN(Cc1ccco1)C2,,-0.8368
O=C(c1ccc(-c2ccc(O)nc2)s1)N1CCCCCC1,,59.06

SMILES,Percent Effect (50 µM) [%],Percent Effect (10 µM) [%]
CC(O)CNCc1ccc(OCc2ccc3c(c2)OCCO3)cc1.Cl (centres undefined),,-0.2514
Cc1ncc(CN2CCOC(c3ccc(-c4cnn(C)c4)cn3)C2)s1 (centres undefined),,-14.87
CCOCCCNC(=O)c1cn(CC)nc1C,,0.2391
Nc1cc(-c2c[nH]nc2C2CCCCN2C(=O)C2CCCC2)ccn1 (centres undefined),,-17.94
CC(C)CC1NCCCNC1=O (centres undefined),0.1576,
OC1(Cc2ccccn2)CCNCC1,-0.4203,
COc1ccc2c(c1)CCCC2N (centres undefined),9.435,
O=C(CCN1C(=O)CCC1=O)Nc1ccc(F)cc1,6.107,
Cc1nc(C2(O)CCCNCC2)sc1CCOc1ccc(F)cc1.Cl (centres undefined),,11.11
CC1c2ncc(COc3cccnc3)n2CCN1C(=O)Cc1ccco1.O=C(O)C(F)(F)F (centres undefined),,-0.5977
CCCc1cc(C(=O)N2CCOC(C(F)(F)F)C2)no1 (centres undefined),-10.86,
COc1ccc(C(CO)N(C)Cc2ccncc2)cc1 (centres undefined),7.987,
CS(=O)(=O)CCn1ccnc1-c1ccc(Cl)s1,-2.415,
Cn1cccc1C(=O)N1C[C@@H](OCc2ccncc2)[C@@H]2OCCC[C@@H]21.O=C(O)C(F)(F)F,,96.07
CC(C)(C)c1nccc(C2(c3ccccc3Cl)CCNCC2)n1,,94.8
O=C(NCCC1=CCCCC1)c1cc(-c2ccc(O)cc2)n[nH]1,,74.79
COc1ccc(Cl)cc1CNCCSc1nnnn1C,-8.775,
CC(=O)NCCCS(=O)(=O)c1ccc(C)cn1,-5.9,
CCN(CC)C(=O)CN1CCC(N)CC1,-1.204,
CNC(C)(C)c1ccc2c(c1)OCO2,-13.39,
COCC(=O)Nc1ccnn1-c1ccc(Cl)cc1,,75.67
Cc1cnc(N)nc1NCC(O)CN1CCCCC1 (centres undefined),10.92,
CCCc1cc(=O)[nH]c(C(C)(N)CC)n1 (centres undefined),0.6774,
